Shown are actives, neighbours in structure and some others; about 7.4% of the full set was active somewhere.
NPC1 promoter act: activates the NPC1 promoter; Huh7 NPC1 promoter luciferase reporter, 24 h; Potency, µM (highest dose often 9.22 µM), without a hit: at the highest dose activation, usual class: activators; actives 2.4% (n = 320,000); AID 485313; note: % of control where 0% means no effect; nearly all actives have a fitted effect of over 60% in size
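Huh7 reporter cells (NPC1 promoter driving luciferase) are dosed with compound for 24 h at 37 °C, 5% CO2; luciferase detection reagent is then added and luminescence measured after 10 min at ambient temperature.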
Rab9 prom act: activators of Rab9 promoter; Huh7 Rab9 promoter-luciferase reporter, luminescence, 24 h; Potency, µM (top dose mostly 9.22 µM), inactives show top-dose activation, negative = inhibition, usual class: activators; actives 2.8% (n = 320,000); AID 485297; note: % of control where 0% means no effect; nearly all actives have a fitted effect of over 60% in size
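Luciferase signal after 10 min detection reagent at ambient indicates Rab9 promoter upregulation; stably transfected Huh7 cells were treated 24 h with compound in DMSO at 37 °C, 5% CO2.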
SMN2 splice enh: SMN2 splice variant enhancement | HEK293 SMN2-luciferase splicing reporter, luminescence, 30-36 h | actives 2.8% (n = 210,000) | AID 1458 | Potency, µM (series often up to 46.1 µM), inactives show at the highest dose activity change, positive = activation, most hits filed as activators; note: % of control where 0% means no effect; nearly all actives have a fitted effect of over 55% in size
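HEK293 cells carry an SMN2 […]–luciferase reporter in which exon 7 inclusion puts luciferase in frame. Cells were plated 10-12 h before compound addition, then incubated 30-36 h at 37C. ONE-Glo luminescence was read; sodium butyrate at 4.5 mM final served as control.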
ELG1 genotoxic: inducers of genotoxicity in HEK293T ELG1-luciferase cells. HEK293T ELG1-luciferase reporter, luminescence, 16 h. Potency, µM (highest dose often 46 µM), inactives show top-dose activity change, positive = activation, usual class: activators. actives 1.3% (n = 330,000); note: % of control where 0% means no effect; nearly all actives have a fitted effect of over 60% in size
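HEK293T cells expressing luciferase-tagged ELG1 were exposed to compound or DMSO vehicle for 16 hr at 37 °C and 5% CO2. Luciferase activity was then measured with ONE-Glo after 30 min at room temperature.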
FLuc counter: counter-screen for miR-21 project: firefly luciferase inhibitors or activators. P08659. purified FLuc, Km substrates, luminescence inhibition. Potency, µM (doses to about 57.5 µM), without a hit: at the highest dose activity change, negative = inhibition, most hits filed as inhibitors. actives 6.9% (n = 360,000);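 note: plate controls were vehicle for no effect and reference inhibitor for full effect; nearly all actives have a fitted effect of over 55% in size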
Target sequence (P08659 whole entry, looked up): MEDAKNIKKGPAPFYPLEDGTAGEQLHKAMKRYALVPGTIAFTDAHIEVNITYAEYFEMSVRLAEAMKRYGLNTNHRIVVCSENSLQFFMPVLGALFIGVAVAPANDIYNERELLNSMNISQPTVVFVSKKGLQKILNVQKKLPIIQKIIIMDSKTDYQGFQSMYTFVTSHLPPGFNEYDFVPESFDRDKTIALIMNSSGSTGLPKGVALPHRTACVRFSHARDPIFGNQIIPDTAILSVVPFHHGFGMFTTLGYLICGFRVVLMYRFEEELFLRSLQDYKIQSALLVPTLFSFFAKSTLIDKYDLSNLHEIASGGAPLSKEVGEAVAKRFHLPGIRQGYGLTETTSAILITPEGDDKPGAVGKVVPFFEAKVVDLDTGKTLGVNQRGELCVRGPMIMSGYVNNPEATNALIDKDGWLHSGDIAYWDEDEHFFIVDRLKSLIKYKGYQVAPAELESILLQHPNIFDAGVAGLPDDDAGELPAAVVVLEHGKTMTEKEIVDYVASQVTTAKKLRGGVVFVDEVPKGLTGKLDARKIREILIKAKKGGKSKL
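Purified P. pyralis luciferase (10nM final) with 10uM D-luciferin and 10uM ATP (Km levels) in 50mM Tris acetate pH 7.5, 10mM Mg acetate, 0.01% Tween-20, 0.05% BSA; qHTS 6-point titration, ~60 µM downward; luminescence read.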
The depositor's hits bear a star; ? = inconclusive; . = no result given; [ ] = another dose, or the depositor's remark. Calls come from the whole dose curve; as a rule, active = well fitted curve in the direction sought with a large enough effect; inconclusive = small, poorly fitted or top-dose-only effect, or another doubt; inactive = no such curve, though single readings can be large; an effect the other way counts as inactive or inconclusive. Potency is the fitted concentration of half-maximal effect.

SMILES	NPC1 promoter act	Rab9 prom act	SMN2 splice enh	ELG1 genotoxic	FLuc counter
CCC(C)(C)NC(=O)CN(Cc1ccc(OC)cc1)C(=O)CCC(=O)Nc1nccs1	0.9%	-0.4%	.	-6.0%	-0.1%
CCOC(=O)c1c(NC(=O)CN2CCCCC2)sc2c1CCN(C(=O)OCC)C2	-7.8%	-18.1%	-39.2%	-6.3%	-1.4%
CC1(C)Cc2c(sc(NC(=O)c3ccccc3)c2C(=O)O)CO1	?	?	?	-1.5%	6.75µM*
Cc1cc2nc(-c3ccc(SCC(=O)Nc4ccc5c(c4)OCCO5)nc3)[nH]c2cc1C	2.82µM*	3.98µM*	?	?	0.338µM*
CC1(c2ccc(Cl)cc2Cl)NC(=O)N(CC(=O)Nc2ccc3[nH]c(=O)[nH]c3c2)C1=O (stereo not given)	-3.3%	4.8%	.	1.4%	3.7%
Cc1noc(C)c1CSc1nc2ccccc2[nH]1	-1.5%	0.2%	5.9%	?	-1.9%
CSc1ccc(C2c3[nH]c4ccccc4c3CCN2C(=O)c2ccnn2C)cc1 (stereo not given)	11.1%	3.55µM*	.	16.2%	10.7µM*
COc1ccc(-c2nc(CN3CCC(C(=O)NCC4CCCO4)CC3)c(C)o2)cc1OC (stereo not given)	0.3%	-0.6%	.	2.9%	-0.1%
COc1ccc(OC)c(/C=N/NC(=O)c2[nH]ncc2Br)c1	3.1%	6.8%	.	1.3%	-9.8%
O=C(OCC(=O)C12CC3CC(CC(C3)C1)C2)c1ccc(O)cc1O	6.4%	17.7%	.	23.1µM*	19µM*
O=S(=O)(Nc1cccc(-c2ccc(N3CCCC3)nn2)c1)c1ccccc1C(F)(F)F	.	.	.	.	16.9µM*
COc1ccc(C(=O)NC2=NCCS2)cc1	2.24µM*	2.82µM*	.	?	19µM*
Nc1nc(-c2ccc3c(c2)CCC(=O)N3)cs1	7.7%	27.6%	?	?	?
CCOc1ccc(NC(=O)c2ccncc2)cc1	12.6%	4.2%	-12.5%	?	?
CC(=O)Nc1cccc(C(=O)/C=C/c2ccc(Br)cc2)c1	-1.9%	-5.2%	15.7%	-20.4%	?
COC(=O)c1ccc(-c2noc(CN3C[C@H]4CC[C@H]3C4)n2)cc1	?	?	.	?	21.3µM*
Cc1cccc(C)c1NC(=O)CNC(=O)c1ccc2nc[nH]c2c1	-1.8%	2.7%	.	0.1%	3.3%
O=C(Nc1ccc(N2CCCCC2)cc1)C(Cl)c1ccccc1 (stereo not given)	?	-0.3%	16.3%	10.3µM*	3.01µM*
CCCc1ccc2oc(C(=O)N3CCNC(=O)C3CC(=O)OC)c(C)c2c1 (stereo not given)	-5.0%	-4.0%	.	?	?
CCN(c1ccc(C)cc1)S(=O)(=O)c1nnc(NC(=O)C2CCCCC2)s1	.	.	.	.	10.7µM*
Cc1cc(C)cc(NC(=O)c2ccc(CSc3nnnn3C)cc2)c1	9.0%	18.6%	-10.9%	-0.3%	13.5µM*
COC(=O)c1ccc(-c2noc(CN(Cc3ccncc3)CC3CCCO3)n2)cc1 (stereo not given)	-28.0%	-28.6%	.	-6.9%	3.6%
CCOc1ccc(/C=C2/C(=O)N(c3ccc(OC)cc3)C(=S)N2CC(=O)OC)cc1OCC	?	?	12.6µM*	?	6.01µM*
Cc1ccc(C(=O)O/N=C(\N)c2ccccc2)c(Cl)c1	2.24µM*	0.794µM*	.	?	0.0849µM*
Cc1ccc(C(C)C)c2c1C(c1ccc3c(c1)OCO3)CC(=O)O2 (stereo not given)	.	.	.	1.3%	.
SMILES	NPC1 promoter act	Rab9 prom act	SMN2 splice enh	ELG1 genotoxic	FLuc counter
COC(=O)N1C2=C(c3ccccc3[C@@H]1CC(=O)Nc1ccc(Br)cc1)[C@@H]1C(=O)N(c3ccccc3)C(=O)[C@@H]1[C@H](C)C2	.	.	-4.1%[9.22 µM]	.	.
Cc1cc(C(=O)NN=Cc2ccc(OC(=O)c3ccco3)cc2)c(C)o1	.	.	.	0.2%	.
CC1(C)Cc2c(sc3nc(SCC(=O)O)nc(N)c23)CO1	-2.7%	2.4%	.	-0.1%	-17.6%
COc1cccc(C(=O)Nc2ccc3c(c2)OCO3)c1OC	1.41µM*	1.58µM*	.	?	9.53µM*
Cc1cc(C)cc(OCC(=O)Nc2cccc(S(=O)(=O)NC3=NCCC3)c2)c1	-15.6%	-1.2%	.	-1.6%	-12.2%
CCN(Cc1nc2ccccc2c(=O)[nH]1)C(=O)c1cccc(OCc2c(C)noc2C)c1	-3.5%	-4.7%	.	-5.2%	-1.3%
CCCSc1nc(SCC(=O)NCc2ccccc2)c2c3c(sc2n1)COC(C)(C)C3	-6.1%	-8.5%	0.2%	-0.1%	7.6%
N/C(=N\OC(=O)c1ccco1)c1ccccc1	21.5%	9.5%	22.4µM*	?	6.75µM*
N#Cc1ccccc1COC(=O)CCC(=O)c1cccs1	0.5%	3.0%	.	4.0%	12µM*
O=C(Nc1nnc(C2CCCCC2)s1)c1cccs1	2.24µM*	2.82µM*	14.1µM*	?	4.78µM*
COc1ccc(-n2nc3cc(C)c(NC(=O)COc4cccc(C)c4)cc3n2)cc1	.	.	3.4%	.	?
Cc1cccc(Nc2nc3c(s2)CCCC3)c1	?	3.55µM*	28.2%[1.84 µM]	?	4.78µM*
CC(=O)Nc1ccc(NC(=O)CCN2C(=O)c3ccccc3C2=O)cc1	5.1%	-8.7%	.	-6.5%	-4.3%
O=C(NNC(=O)c1ccc(Cl)cc1Cl)Nc1ccccc1	0.9%	-1.4%	11.9%	-0.6%	-2.9%
CC(C)(C)c1ccc(N2C(=O)CSC2c2cccnc2)cc1 (stereo not given)	0.5%	-1.7%	.	-4.3%	5.9%
COc1ccccc1OCC(=O)Nc1ccccn1	?	3.16µM*	.	2.06µM*	3.38µM*
Cn1c(CCn2ccccc2=O)nc2cc(NC(=O)COc3ccccc3)ccc21	12.0%	11.4%	.	6.1%	-19.7%
Cc1ccc(/C(N)=N/OC(=O)c2ccco2)cc1	3.98µM*	2.51µM*	11.2µM*	?	2.39µM*
O=C(Nc1nc2cc3c(cc2s1)OCCO3)C1CCCCC1	0.501µM*	0.316µM*	.	?	0.426µM*
COc1cccc(/C=C2\SC(=S)N(N3CCOCC3)C2=O)c1OC	-1.6%	-2.7%	2.6%	?	16.9µM*
COc1ccc(S(=O)(=O)NCC2CCCN(C(=O)CC3CCCC3)C2)cc1 (stereo not given)	-5.6%	-5.7%	.	-6.5%	4.5%
Cc1ccc(C(=O)Nc2cccc(-c3nc4ccccc4o3)c2)c(Cl)c1	.	.	-1.9%	.	?
CCOc1ccc2nc(NC(=O)CSc3nc(-c4ccccc4)c(C#N)c(=O)[nH]3)sc2c1	0.2%	1.7%	.	11.0%	16.9µM*
CC(C)OCCCN1C(=O)c2[nH]nc(-c3ccccc3O)c2C1c1ccccc1F (stereo not given)	.	.	-4.6%	.	-2.2%
Cc1ccc(C(=O)O/N=C(\N)c2ccccn2)c(Cl)c1	?	0.708µM*	.	?	0.019µM*
Cn1c(=O)[nH]c(=O)c2c1nc(SCCC(=O)O)n2Cc1cccc(Br)c1	-3.0%	2.0%	.	2.3%	2.6%

Screening results from PubChem BioAssay.
